The supplement of paper PMC5919970
Structures can show the parent of a compound that is named as a salt. In all, about 2,000 compounds were measured (“fractional viability relative to vehicle”: median about 0.92, lowest 2% from about 0.11 on). What follows is part of a selection rich in the lowest values, with near analogues and random picks from the rest.

Test system: TYKNU
Assay: fractional viability relative to vehicle; TYKNU is a high-grade serous ovarian cancer line; higher = less growth inhibition
Conditions: 72 h, genotype: OPA1 knockout (sgOPA1 #2)
Outline: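 TYKNU control cells or lentiCRISPRv2 knockout derivatives were seeded at 500 cells per well into drug-stamped 384-well plates holding a ~2100-compound library at 2 or 10 μM, in duplicate. Cells were grown at 37 °C in 5% CO2 in RPMI 1640 with 10% FBS, and drug treatment lasted 72 h. Viability was read by Cell Titer Glo luminescence. Duplicate treatment wells were averaged and normalised to duplicate control wells from the same plate position.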

Row | Structure (SMILES) | fractional viability (2uM) | fractional viability (10uM)
1 | Cc1cccc(-c2[nH]c(C(C)(C)C)nc2-c2ccc3nccnc3c2)n1 | 1.28 | 1.26
2 | CNCc1ccc(-c2cc(-c3nc(-c4ccc(S(=O)(=O)C(C)C)cc4)cnc3N)on2)cc1 | 0.792 | 0.849
3 | CC(C)NCCCn1c(Sc2cc3c(cc2I)OCO3)nc2c(N)ncnc21 | 0.428 | 0.48
4 | CCCCCCCCCCCCCCCCn1cc[n+](Cc2ccccc2)c1C | 0.363 | 0.0434
5 | C=CC(=O)Nc1cccc(Nc2nc(Nc3ccc(NC4CN(CCF)C4)cc3OC)ncc2C(F)(F)F)c1 | 0.897 | 0.432
6 | O=C(CCCCCCC(=O)Nc1ccc([C@H]2O[C@@H](CSc3nc(-c4ccccc4)c(-c4ccccc4)o3)C[C@@H](c3ccc(CO)cc3)O2)cc1)NO [Tubacin] | 1.06 | 0.628
7 | C=C1C(=O)O[C@@H]2/C=C(\C)CC/C=C(\C)CC[C@@H]12 [Costunolide] | 1.15 | 0.522
8 | CC(C=CC(=O)NO)=CC(C)C(=O)c1ccc(N(C)C)cc1 (stereo not drawn) [Trichostatin A (TSA)] | 0.335 | 0.298
9 | CC(C)(C)OC(=O)Nc1ccc(-c2cc(C(=O)NCCCCCCC(=O)NO)no2)cc1 | 0.367 | 0.171
10 | Cn1cc(CNCC2CCN(c3ncc(C(=O)NO)cn3)CC2)c2ccccc21 | 0.224 | 0.19
11 | COCC[n+]1c2c(n(Cc3cnccn3)c1C)C(=O)c1ccccc1C2=O [YM155 (Sepantronium Bromide)] | 0.06 | 0.0555
12 | CCCCN1CCCC[C@H]1C(=O)Nc1c(C)cccc1C [Levobupivacaine HCl] | 1.06 | 0.949
13 | CN(NC(=O)CC(=O)NN(C)C(=S)c1ccccc1)C(=S)c1ccccc1 [Elesclomol (STA-4783)] | 0.0864 | 0.107
14 | NC(=O)c1noc([C@H](CCCC2CCCCC2)CC(=O)NO)n1 | 1.1 | 0.853
15 | COc1cc2ncnc(Nc3ccc(O)c(Br)c3)c2cc1OC | 1.37 | 1.19
16 | CC1(C)CC(=O)c2c(C(F)(F)F)nn(-c3ccc(C(N)=O)c(N[C@H]4CC[C@H](O)CC4)c3)c2C1 | 0.668 | 0.574
17 | NC(CO)(CO)CO [Trometamol] | 0.883 | 0.842

Row | Structure (SMILES) | fractional viability (2uM) | fractional viability (10uM)
18 | Oc1nc(-c2ccc(C(F)(F)F)cc2)nc2c1CSCC2 | 1.13 | 0.683
19 | CN(C)c1ccc(C(=C2C=CC(=[N+](C)C)C=C2)c2ccc(N(C)C)cc2)cc1 [Crystal Violet] | 0.323 | 0.0953
20 | COc1nc(OCc2cccc(-c3ccccc3)c2C)ccc1CNCCNC(C)=O [PD-1/PD-L1 inhibitor 2] | 0.912 | 0.487
21 | CCCCc1oc2ccccc2c1C(=O)c1cc(I)c(OCCN(CC)CC)c(I)c1 [Amiodarone HCl] | 0.994 | 0.867
22 | CCN(CC)CCCC(C)Nc1c2ccc(Cl)cc2nc2ccc(OC)cc12 (stereo not drawn) [Quinacrine 2HCl] | 0.837 | 0.105
23 | Cc1cc(/N=N/c2ccc(S(=O)(=O)Nc3ccccn3)cc2)c(N)cc1O | 0.89 | 0.64
24 | COc1ccc(CCc2nc3cc(-c4c(C)noc4C)ccc3n2C[C@H](C)N2CCOCC2)cc1Cl | 0.813 | 0.639
25 | COc1cccc(-n2c(=O)[nH]c3cc(Cl)n(-c4ccc(-c5cccc(OC)c5O)cc4)c3c2=O)c1 | 0.827 | 0.807
26 | O=C(N/N=C/c1cc(O)c(O)cc1O)c1cc2ccccc2cc1O [Dyngo-4a] | 1.04 | 1.16
27 | CNS(=O)(=O)Nc1nccc(Cc2c(C)c3ccc(Oc4ncccn4)cc3oc2=O)c1F | 0.508 | 0.376
28 | COCCOc1nc(-c2ccc(Cl)c(Cl)c2)n(-c2ccc(NC(=O)CCl)cc2)n1 [MI-2 (MALT1 inhibitor)] | 1 | 0.952
29 | CC[C@@]1(O)C(=O)OCc2c1cc1n(c2=O)Cc2cc3cc(O)ccc3nc2-1 [(S)-10-Hydroxycamptothecin] | 0.179 | 0.157
30 | C/C=C1\NC(=O)[C@H]2CSSCC/C=C/[C@H](CC(=O)N[C@H](C(C)C)C(=O)N2)OC(=O)[C@H](C(C)C)NC1=O [Romidepsin (FK228, Depsipeptide)] | 0.0685 | 0.0492
31 | Cc1cccc(-c2[nH]c(C(C)(C)C)nc2-c2ccc3c(c2)OCO3)n1 | 1.2 | 0.682
32 | Cc1c(CN2CCN(C(=O)[C@H](C)O)CC2)sc2c(N3CCOCC3)nc(-c3cnc(N)nc3)nc12 | 0.392 | 0.376
33 | O=C(O)CCCN1CCC(O[C@@H](c2ccc(Cl)cc2)c2ccccn2)CC1 [Bepotastine Besilate] | 1.14 | 0.923
34 | CC(=O)Nc1ccccc1 [Acetanilide] | 0.946 | 0.905
